Assay outcomes as filed in PubChem.
Only some compounds are listed: those with a hit (about 0.9% of all), similar ones and a draw of the others.
SRC3 TRFRET art: counter-screen for PPARgamma SRC-3 recruitment agonists: TR-FRET artefact. TR-FRET ratio at 8 µM. actives 0.39% (n = 99,000). AID 1048. PPARgamma/SRC-3 format; active compounds read high
PPARg SRC1 recr: PPARgamma-driven SRC-1 recruitment agonism | PPARgamma-SRC-1 coactivator recruitment biochemical assay | actives 0.41% (n = 200,000) | activation, % at 8 µM; in the data active means activation above about 19%;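 further: 0% = DMSO and 100% = reference agonist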
Target sequence (P37231 whole entry, looked up): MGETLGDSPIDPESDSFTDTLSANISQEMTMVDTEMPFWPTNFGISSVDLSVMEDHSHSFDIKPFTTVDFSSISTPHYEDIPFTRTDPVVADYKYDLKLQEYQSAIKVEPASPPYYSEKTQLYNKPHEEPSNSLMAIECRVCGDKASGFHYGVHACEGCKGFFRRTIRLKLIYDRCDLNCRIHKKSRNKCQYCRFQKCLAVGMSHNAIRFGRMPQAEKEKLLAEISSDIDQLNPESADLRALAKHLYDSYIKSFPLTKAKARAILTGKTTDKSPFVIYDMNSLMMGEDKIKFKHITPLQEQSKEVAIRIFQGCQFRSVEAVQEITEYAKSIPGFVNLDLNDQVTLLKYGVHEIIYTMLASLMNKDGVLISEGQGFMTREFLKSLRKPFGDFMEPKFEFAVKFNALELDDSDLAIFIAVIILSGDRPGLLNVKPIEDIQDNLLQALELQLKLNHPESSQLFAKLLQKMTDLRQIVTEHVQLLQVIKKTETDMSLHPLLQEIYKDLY
SRC1 TRFRET art: flags TR-FRET format artefacts in PPARgamma SRC-1 recruitment agonist screen; TR-FRET detection artefact counter-screen, emission ratio; active compounds read high; TR-FRET ratio at 8 µM; actives 0.34% (n = 99,000); AID 1051; in the data active means TR-FRET ratio above about 2300
PPARg SRC-3 ag: agonists of human PPARgamma SRC-3 coactivator recruitment | P37231 | biochemical PPARgamma/SRC-3 coactivator recruitment assay | activation, % at 8 µM | actives 0.26% (n = 200,000) | AID 731; in the data active means activation above about 23%;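 further: 0% = DMSO and 100% = reference agonist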
PPARg SRC2 recr: PPARgamma-driven SRC-2 recruitment agonism | PPARgamma LBD-SRC-2 recruitment, biochemical | activation, % at 8 µM | actives 0.34% (n = 200,000) | AID 1032; in the data active means activation above about 22%;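 further: 0% = vehicle and 100% = reference agonist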
TR-FRET SRC-2 ct: counter-screen for PPARgamma SRC-2 recruitment agonists: TR-FRET artefact; AID 1049; active compounds read high; TR-FRET ratio at 8 µM; actives 0.4% (n = 200,000)
* = called active by the depositor; / = no result given. Unless noted, no stated cut-off is given here; in the data, active means TR-FRET ratio above about 2000; inactive means the rest.

SMILES	SRC3 TRFRET art	PPARg SRC1 recr	SRC1 TRFRET art	PPARg SRC-3 ag	PPARg SRC2 recr	TR-FRET SRC-2 ct
CC(C(=O)Nc1ccc2c(c1)OCCO2)c1ccc([N+](=O)[O-])cc1 (configuration not stated)	2361*	-2	1602	5	0	1717
O=C(CSc1nnc(-c2ccc(F)cc2)c2ccccc12)Nc1cccc(Cl)c1	3308*	4	2670*	5	4	2527*
COc1ccc(C(=O)CCC(=O)Nc2cccnc2)cc1	1503	-3	1837	-1	-2	1577
C/C(CCC(C)C)=N\Nc1cc(C)c2ccccc2n1	1401	-1	1482	3	5	1642
COc1ccc(N2CCN(C(=O)CN(C)S(=O)(=O)c3cnc[nH]3)CC2)cc1	1796	2	1685	1	3	1569
CSc1nc2sc3c(c2c(=O)[nH]1)CCCC3	/	0	/	3	3	1485
CCOC(=O)c1cnc2c(C)c(Cl)ccc2c1N1CCOCC1	/	7	/	40*	0	1588
CN(C)S(=O)(=O)N1CCN(c2ccc([N+](=O)[O-])c(N3CCCCC3)c2)CC1	1461	4	1511	-3	10	1645
N#CC(C#N)=c1ccc2c(c1)NC1(CCCCC1)N=2	/	39*	/	29*	28*	1919
Cc1ccc(NC(=O)CSc2nnc(-c3ccc(S(=O)(=O)N4CCCC4)cc3)o2)cc1C	/	21*	/	1	-11	1464
COC(=O)c1ccccc1NC(=O)c1cn(-c2ccc(C)c(C)c2)c(=O)c2ccccc12	1579	1	1931	9	3	1685
COc1ccc2c(c1)oc(=O)c1ccccc12	1747	-1	1968	-4	-2	1366
CN(C)N1C(=O)CC(NNC(=O)c2ccncc2)C1=O (configuration not stated)	1479	-1	1538	-1	-3	1384
CC(C)c1c(C#N)c(N)nc(SCC(=O)c2cc3ccccc3oc2=O)c1C#N	1619	8	1872	-6	10	1505
Cc1cc(=O)[nH]c(N/N=C/c2sccc2C)n1	1636	7	1872	3	9	1625
COc1cc(CC(=O)OCC(=O)N2CC(=O)Nc3ccccc32)cc(OC)c1OC	1375	-2	1725	1	0	1446
O=C(CN1C(=O)c2ccccc2C1=O)Nc1ccc(-c2nc3ccccc3o2)cc1	/	-1	/	13	15	1612
O=C(Cc1cccs1)Nc1cc(SCCO)cc([N+](=O)[O-])c1	1785	-2	1919	0	11	1558
COc1cc(NC(=O)CN2C(=O)c3ccccc3S2(=O)=O)c(OC)cc1Cl	/	-1	/	3	0	1450
CC(=O)Nc1ccc(NC(=O)/C=C/c2ccccc2)cc1	1660	3	2103	5	4	1730
O=C(CSCc1ccc(Cl)cc1)Nc1ccc(S(=O)(=O)N2CCOCC2)cc1	1555	4	1842	2	-5	1465
CCOc1ccc(C(=O)NCC(=O)N2CCc3ccccc3C2)cc1OCC	1510	-1	1971	3	2	1670
C/C(=N\Nc1nc2ccccc2[nH]1)c1ccc(C)o1	2059*	10	2081	8	12	1556
N#Cc1ccccc1Sc1ccccc1C(=O)OCC(N)=O	1573	7	1827	0	4	1702
O=C(Nc1ccc2oc(-c3ccncc3)nc2c1)c1c(F)c(F)c(F)c(F)c1F	/	48*	/	9	-2	1536
SMILES	SRC3 TRFRET art	PPARg SRC1 recr	SRC1 TRFRET art	PPARg SRC-3 ag	PPARg SRC2 recr	TR-FRET SRC-2 ct
Cc1ccc2sc3ccc(NC(=O)c4ccccc4Cl)cc3c(=O)c2c1	/	0	/	11	13	2846*
COc1cccc(OC)c1-c1nn2c(-c3cc(-c4ccccc4)n[nH]3)nnc2s1	/	20*	/	8	9	1895
COc1ccc(-c2nc(S(=O)(=O)c3ccccc3)c(N3CCOCC3)o2)cc1	1343	4	1614	0	6	1502
Cc1ccccc1NC(=O)c1c(C)nc(SCC(=O)OCc2ccccc2)c(C#N)c1-c1ccc(F)cc1	1628	1	1564	-5	-2	1588
Cc1cc2cc(CNC(=S)Nc3ccc(OC(F)F)cc3)ccc2n1C	2435*	11	2282	5	11	2063*
CC(OC(=O)c1nc(-c2ccccc2)n(-c2ccccc2)n1)C(=O)Nc1cc(Cl)cc(Cl)c1 (configuration not stated)	1390	1	1690	-3	-3	1465
Cc1cc2nc(-c3ccc(SCc4ccc(C#N)cc4)nc3)[nH]c2cc1C	/	5	/	10	12	2209*
CCOc1ccccc1NC(=S)N1CCN(c2nc(-c3ccc(F)cc3)cs2)CC1	2234*	6	2465*	14	11	2063*
c1ccc(-n2ncc3c2ncn2nc(-c4ccco4)nc32)cc1	/	12	/	15	47*	2763*
COc1ccccc1C(=O)NC(=S)/C=C1/N(C)c2ccccc2C1(C)C	1894	13	2384*	11	17	1664
CC(C)C1CC(C(F)(F)F)n2nc(C(=O)O)cc2N1 (configuration not stated)	1729	5	1719	2	17	2157*
COC(=O)c1ccccc1NC(=O)c1cc(-c2ccc(O)cc2)on1	/	35*	/	6	3	1632
COC(=O)c1cc2ccccn2c2c(C(=O)OC)c(C(=O)OC)cc1-2	/	9	/	3	6	1669
Cc1ccc(OCC(=O)NC(=S)Nc2ccc3c4c(cccc24)CC3)cc1	1684	0	2107	-1	-4	1680
COc1ccc2nc(C)cc(SCC(=O)Nc3c(C)cc(C)cc3C)c2c1	/	32*	/	7	12	1613
CCn1cc(/C=C/C(=O)Nc2ccn(Cc3c(F)c(F)c(F)c(F)c3F)n2)cn1	1426	5	1932	9	28*	1606
O=C(Cc1ccc(Cl)cc1)Nc1ccc2oc(-c3ccncc3)nc2c1	/	6	/	1	9	1678
Cc1ccc(/C(O)=C2\C(=O)C(=O)N(c3cc(C)on3)C2c2cccc(Cl)c2)cc1 (configuration not stated)	/	15	/	11	3	1632
N#Cc1ccccc1Oc1ccccc1C=O	1634	-5	1905	-2	6	1691
CN(C)S(=O)(=O)c1cccc(NC(=O)COC(=O)c2cc(-c3cccc(Br)c3)nc3ccccc23)c1	3725*	4	2585*	26*	8	2575*
Nc1nccc(-c2cccs2)n1	1787	-2	2012	4	5	2014*
O=C(COc1ccc(Cl)cc1)Nc1nc(-c2ccc(S(=O)(=O)N3CCOCC3)cc2)cs1	/	13	/	24	10	2847*
CCOc1ccccc1-c1c2cc(O)c(=O)cc-2oc2cc(O)c(O)cc12	1809	4	1827	6	17	1524
N#Cc1c(-c2ccccc2Cl)cc(-c2ccccc2)nc1Br	2059*	-2	1792	6	6	1773
